For 14 compounds, growth results are on record in PubChem BioAssay (NCI).

Assay in all cases: NCI-60 one-dose screen, 48 h (100 = growth as untreated, 0 = no growth, -100 = all killed)
Common to all, as to details: 10 µM unless noted

For assay [1], the system named is NCI-H23 lung.
Assay [2] has as its system NCI-H226 lung.
Assay [3] relates to NCI-H322M lung.
Assay [4] relates to HOP-62 NSCLC.
Assay [5] concerns NCI-H460 lung.
In assay [6] the test system is HOP-92 NSCLC.
Assay [7] deals with NCI-H522 lung.
Assay [8] concerns A549/ATCC NSCLC.
The subject of assay [9] is 786-0 renal.
Assay [10] relates to COLO 205 colon.

Each structure is given as a SMILES string. The panel holds about 83,000 compounds, 20% with a hit somewhere; the sample as a whole holds those more often.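 Method: cells in 96-well plates; compound added at one concentration; 48 h incubation; percent growth measured; values under 10 scored active.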 Values without a mark were called inactive. Calls of active or inactive are those of the source.

For the compound `O=C(/C=C/c1ccccc1)n1c(-c2ccccc2)nc2ccccc21`, the growth in assay [1] was 101%; in [2], 101%; in assay [3], 108%; in [4], 105%; in assay [5], 103%; in [6], 91.6%. Besides, the growth in [7] was 102%; in [8], 101%; in [9], 100%; in assay [10] it was 109%.
For the compound `COc1ccc(/C(=C\c2ccc3c(c2)OCO3)C(=O)Nc2nc3ccccc3s2)cc1`, the growth was 106% in [1]; 97.6% in assay [2]; 94.4% in [3]; 95.5% in assay [4]; 110% in assay [5]; 104% in [6]. For the same compound, the growth is 81.5% in assay [7], 93.9% in [8], 97.2% in assay [9] and 110% in assay [10].
On to `Cc1c(C)c(C)c([N+](=O)[O-])c([N+](=O)[O-])c1C`, for which the growth is 107% in assay [1]; 104% in assay [2]; 116% in assay [3]; 103% in assay [4]; 108% in [5]; 69% in assay [6]. Also, the growth in [7] is 98.7%; in assay [8], 93.4%; in assay [9], 93.6%; in [10], 115%.
Consider `CNC(=O)c1cc(Oc2ccc(NC(=O)c3nc(S(C)(=O)=O)n(C)c3-c3ccc(F)cc3)cc2)ccn1`, for which the growth in assay [1] is 79.1%; in assay [2] it was 87.4%; in assay [3], 62.5%; in assay [4], 91.3%; in assay [5], 59.4%; in [6] it was 77.3%. The growth is 84.5% in [7], 82.5% in assay [8], 75.4% in [9] and 59.4% in assay [10].
`CC(=O)N1N=C(c2ccc(C)cc2)CC1c1cn(-c2ccccc2)nc1-c1cccc(Nc2ccnc3cc(Cl)ccc23)c1` (stereo not given): the growth in assay [1] was 79.1%; in assay [2], 111%; in [3] it was 56.9%; in [4] it was -19.7% (active); in [5], 15.8%; in assay [6] it was 78.7%. Moreover, the growth in [7] was 36%; in assay [8] it was 68.4%; in assay [9], 52.3%; in assay [10] it was 93.8%.
As for `Nc1ccc(N(O)/C=C2\C=CC=CC2=O)cc1N`, the growth is 82.7% in [1]; 103% in [2]; 110% in [3]; 95.7% in [4]; 119% in [5]; 91.3% in assay [6]. The growth was 72.7% in assay [7], 94.4% in [8], 92.3% in [9] and 114% in [10].
`Nc1cccc(S(=O)(=O)c2cccc(N)c2)c1`: the growth in assay [1] is 111%; in [2], 107%; in [3] it was 124%; in assay [4] it was 111%; in assay [5], 120%; in assay [6], 97%. Further, the growth in assay [7] was 111%; in assay [8], 111%; in assay [9], 108%; in assay [10], 117%.
In the case of `COc1ccc(NC(=O)c2ccc(C(F)(F)F)nc2Nc2ccc(Cl)cc2C)cc1Cl`, the growth in assay [1] was 3.83% (active); in assay [2] it was 26.7%; in assay [3], 45.8%; in assay [4], 32.4%; in assay [5] it was 7.62% (active); in assay [6], -8.93% (active). Further, the growth in assay [7] was 18.9%; in [8] it was 14.2%; in assay [9], 17%; in [10] it was -14.5% (active).
`CC(CN1CCN(CCOCCO)CC1)CN1c2ccccc2Sc2ccc(Cl)cc21` (stereo not given): the growth was 72.7% in [1]; 83.5% in [2]; 88.2% in assay [3]; 107% in [4]; 50.2% in [5]; -3.33% (active) in assay [6]. For the same compound, the growth in [7] is 33.3%; in [8], 75.1%; in assay [9], 65.5%; in assay [10], -79.9% (active).
As for `Clc1ccc(Nc2ncnc3c2sc2ncccc23)c(Cl)c1`, the growth in assay [1] is 14.9%; in assay [2], 43.6%; in [3], 45.1%; in assay [4], 1.95% (active); in [5], 10.1%; in assay [6], 22.3%. In addition, the growth in assay [7] was 31.8%; in assay [8], 26.8%; in assay [9], 17.2%; in assay [10] it was 27.6%.
For the compound `COC(=O)C(C)NC1=C(Cl)C(=O)C(NC(C)C(=O)OC)=C(Cl)C1=O` (stereo not given), the growth in [1] was 101%; in assay [2] it was 100%; in [3], 101%; in [4], 98.7%; in assay [5], 95.9%; in [6], 101%. Further, the growth is 78.2% in assay [7], 98.9% in assay [8], 105% in assay [9] and 99.5% in assay [10].
In the case of `COc1cc(OC)cc(-c2n/c(=C\c3c(O)[nH]c4ccc(Cl)cc34)cc3c2=Nc2ccccc2-3)c1`, the growth in [1] is 34%; in assay [2], 84.3%; in assay [3], 93.2%; in assay [4], 72.5%; in assay [5], 43.3%; in assay [6] it was 92.6%. The growth in [7] was 60.7%; in [8] it was 58.5%; in [9], 39.3%; in assay [10], 90.5%.
With `COc1cc(C2CC(c3cccc(Nc4ccnc5cc(Cl)ccc45)c3)=NN2c2ccc(Cl)cc2)cc(OC)c1OC` (stereo not given), the growth in assay [1] is 73.8%; in assay [2] it was 70.6%; in assay [3] it was 81.4%; in assay [4], 76.7%; in assay [5], 36.4%; in assay [6] it was 37.5%. The growth in assay [7] is 40.6%; in assay [8], 57%; in assay [9] it was 54.5%; in assay [10] it was 80.9%.
Turning to `N=c1n(Cc2ccccc2)c(N)cc(=O)n1Cc1ccccc1`, the growth in assay [1] is 12.7%; in assay [2] it was 5.6% (active); in [3], 26.5%; in [4], 26.7%; in assay [5], -25% (active); in assay [6] it was 99.5%. In addition, the growth was 10.1% in assay [7], -47.2% (active) in [8], 19.2% in assay [9] and 66.8% in [10].
